Experimental data from PubChem BioAssay AID2553 (Johns Hopkins Ion Channel Center, 2010).
In all, about 310,000 compounds went through this assay and about 3,300 (1.1%) were called active.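 Rule for the calls: active = B-score under library mean minus 3 SD, initial fluorescence not abnormally high, positive integrated signal ratio; inactive = the rest.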 Many of the other results were omitted from the sample, so actives are more common in it than they were.

target: Short transient receptor potential channel 6 (Mus musculus) (UniProt Q61143); experiment: mouse TRPC6 channel inhibitors, primary screen, cell-based, HEK293, membrane potential dye (AID 2553); settings: ACh-evoked depolarization, at 10 µM; active compounds read low;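 for B-score: B-score derived from integrated fluorescence ratio over the kinetic read; more negative B-score means stronger inhibition of depolarization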
Sequence (Q61143 whole entry, looked up): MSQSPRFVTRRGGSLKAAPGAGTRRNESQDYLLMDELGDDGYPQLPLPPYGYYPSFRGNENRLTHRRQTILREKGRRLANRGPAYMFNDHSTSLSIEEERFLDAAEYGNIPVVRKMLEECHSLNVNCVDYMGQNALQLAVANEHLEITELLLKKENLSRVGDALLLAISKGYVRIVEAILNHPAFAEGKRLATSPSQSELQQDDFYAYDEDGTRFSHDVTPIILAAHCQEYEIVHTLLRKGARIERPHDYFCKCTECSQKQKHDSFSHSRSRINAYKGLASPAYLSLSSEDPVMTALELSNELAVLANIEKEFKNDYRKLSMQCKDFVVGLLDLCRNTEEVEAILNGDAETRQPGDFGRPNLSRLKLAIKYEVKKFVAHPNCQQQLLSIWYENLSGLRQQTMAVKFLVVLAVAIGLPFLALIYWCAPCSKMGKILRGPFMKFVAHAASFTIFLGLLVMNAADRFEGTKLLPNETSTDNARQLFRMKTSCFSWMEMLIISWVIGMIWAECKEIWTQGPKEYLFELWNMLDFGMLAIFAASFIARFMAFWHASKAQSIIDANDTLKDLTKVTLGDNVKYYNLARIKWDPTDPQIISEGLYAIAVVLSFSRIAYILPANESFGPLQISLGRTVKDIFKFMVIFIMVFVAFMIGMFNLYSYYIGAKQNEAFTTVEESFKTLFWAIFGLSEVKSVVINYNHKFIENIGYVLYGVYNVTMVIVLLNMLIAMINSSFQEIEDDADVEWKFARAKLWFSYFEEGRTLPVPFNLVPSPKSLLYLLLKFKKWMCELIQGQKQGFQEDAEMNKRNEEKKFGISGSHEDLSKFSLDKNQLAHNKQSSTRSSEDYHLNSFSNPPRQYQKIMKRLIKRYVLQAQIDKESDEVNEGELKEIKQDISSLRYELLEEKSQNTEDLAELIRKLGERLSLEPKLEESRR

Compound | B-score
CC(C)C(c1nnnn1C1CCCCC1)N1CCN(C(=O)c2ccco2)CC1 (stereo not drawn) | inactive
O=C1c2ccccc2C(=O)c2c1cccc2N1CCN(Cc2ccccc2)CC1 | -9.75 (active)
O=C(NCCO)C(=O)NCC(c1ccc2c(c1)OCO2)N1CCN(c2ccc(F)cc2)CC1 (stereo not drawn) | inactive
CCc1ccc(N2CC(C(=O)Nc3ccc(S(=O)(=O)Nc4nccs4)cc3)CC2=O)cc1 (stereo not drawn) | inactive
Cc1cccc(N2CCN(C(c3ccc(N(C)C)cc3)c3nnnn3C(C)(C)C)CC2)c1C (stereo not drawn) | inactive
O=C(CN1CCCCCC1)NCCN1C(=O)S/C(=C\c2ccccc2Cl)C1=O | -5 (active)
CC(C)CCNC(=O)C(C)N(C(=O)Cn1nnc(-c2ccc(F)cc2)n1)C1CCCC1 (stereo not drawn) | inactive
O=C(Nc1cccc(Cl)c1N1CCOCC1)c1cccnc1 | inactive
Cc1nn(C)cc1C(=O)c1ccccc1 | inactive
CC(C)c1ccc(OCC(O)CN2CCN(c3ccccn3)CC2)cc1 (stereo not drawn) | inactive
CC(C)c1ccc(NC(=O)Cn2ncc3ccccc32)cc1 | -5.5 (active)
Cc1ccccc1OCC(=O)N(Cc1cccc(F)c1)C1CCS(=O)(=O)C1 (stereo not drawn) | inactive
COCCn1cnc2c1c(=O)n(Cc1ccc(Br)cc1)c(=O)n2Cc1ccccc1 | inactive
O=C(c1ccccc1F)N(Cc1ccccc1)Cc1ccccc1 | inactive
COCCCNCCOCCOc1ccc(Cl)cc1Br | inactive
Oc1ccccc1-c1cc(-c2ccc(Cl)cc2)n[nH]1 | inactive
CCOC(=O)c1[nH]ncc1CN1CCCC(C(=O)c2ccc(OC)cc2C)C1 (stereo not drawn) | inactive
N=c1c2c3c(sc2ncn1N)CCCCC3 | inactive
CCOC(=O)C1=NN(c2ccc(Cl)cc2)/C(=C/C2=NCCc3cc(OC)c(OC)cc32)S1 | -5.5 (active)
CC(C)(C)n1nnnc1C(c1ccc(Cl)cc1)N1CCSCC1 (stereo not drawn) | inactive
Cc1ccc(NC(=O)CCOc2ccccc2)cc1S(=O)(=O)Nc1ccccc1Cl | inactive
COC(=O)C1=C(C)N(C)C(=S)NC1c1cc(OC)ccc1OC (stereo not drawn) | inactive
Cn1c(=NC(=O)c2cnccn2)sc2ccccc21 | -6.66 (active)

Compound | B-score
O=S1(=O)CCOC[C@H](CC2CCCCC2)N1Cc1ccc(F)cc1 | inactive
O=C(O)c1ccc(S(=O)(=O)N2CCOCC2)o1 | inactive
CC(C)c1ccc(S(=O)(=O)N2CCN(C(=O)c3ccc(N4CCCC4)c([N+](=O)[O-])c3)CC2)cc1 | inactive
O=C(O)c1ccccc1C(=O)Nc1ccccc1[N+](=O)[O-] | inactive
COc1ccc(C(=O)NC2CCN(C(=O)Nc3ccc(F)cc3)CC2)cc1 | inactive
Cc1nn(Cc2ccc(C(=O)N3N=C(C(F)F)CC3(O)C(F)F)cc2)c(C)c1[N+](=O)[O-] (stereo not drawn) | -5.19 (active)
Cn1c(S(=O)(=O)O)nc2ccccc21 | inactive
COc1cc(/C=C/C(=O)N2c3ccccc3Sc3ccc(C(F)(F)F)cc32)cc(OC)c1OC | inactive
COc1cc(NC(=O)C2CC(c3ccccc3O)=NO2)c(OC)cc1Cl (stereo not drawn) | inactive
COc1cccc2c1OCC(CN1CCN(C3CCCCC3)C(CCO)C1)=C2 (stereo not drawn) | inactive
CCn1c(SCC(=O)Nc2ccc(Br)cc2)nc2sc3c(c2c1=O)CCN(C)C3 | inactive
CN1CCN(c2ccc([N+](=O)[O-])c(Sc3nc4ccccc4[nH]3)c2)CC1 | -5.53 (active)
COc1ccc(Cl)cc1NC(=O)CCS(=O)(=O)c1cc2c(cc1C)NC(=O)CO2 | -5.71 (active)
CCCCC(=O)Nc1ccc(C(=O)NCCCn2ccnc2)cc1 | inactive
O=C(NCCCn1ccnc1)C(=O)NCC1OCCN1S(=O)(=O)c1cc(F)ccc1F (stereo not drawn) | inactive
COc1ccc(C2C(C(C)=O)=C(O)C(=O)N2Cc2cccnc2)cc1 (stereo not drawn) | inactive
CCCCN=C(N)/C(C(=O)OCC)=C(\O)c1ccc(OC)cc1 | inactive
Cc1ccc(-c2cc(C(=O)NC3CCN(Cc4ccccc4)CC3)c3ccccc3n2)cc1 | inactive
Cc1ccc(C(=O)Nc2sc(Cc3ccc4c(c3)OCO4)c(C)c2C(N)=O)cc1 | inactive
CC(C)[C@@H]1COC(c2cccc(C3=N[C@H](C(C)C)CO3)c2)=N1 | inactive
O=C(N/N=C\C1CC=CCC1)c1ccc(Br)o1 (stereo not drawn) | inactive
Cc1c(CCOC(=O)c2cc([N+](=O)[O-])ccc2Cl)sc[n+]1CCCCS(=O)(=O)[O-] | inactive
CCC(=O)N1CCCc2ccccc21 | inactive

Compound | B-score
CC(Nc1nc(N2CCCC2)nc2ccccc12)c1ccccc1 (stereo not drawn) | -6.87 (active)
Cc1c(CCO)sc[n+]1CC(=O)OC12CC3CC(CC(C3)C1)C2 | inactive
CN1CCN(c2nc(Nc3ccc(O)cc3)nc3ccccc23)CC1 | -11.6 (active)
O=C(NCc1ccc2c(c1)OCO2)c1c(O)nc2sccn2c1=O | inactive
CCCCCCCCn1c2c(c(=N)c3c1CCC3)CCCC2 | -6.1 (active)
CCCCCOC(=O)c1ccc(N2C(=O)C3C4C=CC(C4)C3C2=O)cc1 (stereo not drawn) | inactive
CCC(=O)c1ccc(N2CCN(C(=O)c3cc([N+](=O)[O-])ccc3F)CC2)c(F)c1 | inactive
CCOC(=O)N1CCN(C(=S)Nc2ccc(C)cc2C)CC1 | inactive
CCCC(=O)Nc1ccc(C(=O)NCCCn2ccnc2)cc1 | -6.02 (active)
CCCOc1ccc(Cn2ccnc2)cc1[N+](=O)[O-] | inactive
O=C(NCCc1ccccc1Cl)C1CCC(=O)N(CCCc2ccccc2)C1 (stereo not drawn) | inactive
COC(=O)c1ccccc1NC(=O)C1CC(=O)N(c2ccc(OC)cc2)C1 (stereo not drawn) | inactive
COc1ccccc1N(CC(=O)N/N=C(\C)c1ccccc1O)S(=O)(=O)c1ccc(C)cc1 | inactive
CCOC(=O)N1CCC(N2Cc3cccc(C(=O)Nc4ccc(S(=O)(=O)N(CC)CC)cc4)c3C2=O)CC1 | inactive
CC(C)(C)c1cc(CN2CCN(CCC#N)CC2)cc(C(C)(C)C)c1O | inactive
COc1ccccc1NS(=O)(=O)N(C)C | inactive
Cc1ccc(-c2nc(CSCC(=O)NC3CCN(Cc4ccccc4)CC3)c(C)o2)cc1 | inactive
COc1ccc(S(=O)(=O)NNC(=O)Nc2ccc(C)cc2)c(OC)c1 | inactive
CCCc1cc(=O)oc2c(C)c(OC(C)C(=O)NCC(O)c3ccccc3)ccc12 (stereo not drawn) | inactive
CC(=O)Nc1ccc(NC(=O)CN2CCCC(C)C2)c(Cl)c1 (stereo not drawn) | -5.66 (active)
Cc1ccc2nc(C)c3c(c2c1)N(c1ccccc1)CC3 | -8.61 (active)
O=C(CSc1nc2ccccc2[nH]1)N/N=C/C=C\c1ccccc1[N+](=O)[O-] | inactive
